Reference: PubChem BioAssay (Tox21)
Results filed as inconclusive are left out. Where a call stands in place of a potency, no number is given. The source made the active and inactive calls. Calls come from the whole dose curve; as a rule, active = well fitted inhibition curve with a large enough effect in the signal ratio in the repeat runs (not every such curve was filed as active); inconclusive = weak or mixed curves, or effect the other way; inactive = no such curve, though single readings can be large or run the other way; the % refers to the signal ratio.

molecular target: Glucocorticoid receptor (Homo sapiens) (UniProt P04150); assay: qHTS assay to identify small molecule antagonists of the glucocorticoid receptor (GR) signaling pathway (AID 720692); conditions: GR-bla HeLa, beta-lactamase FRET ratio, dexamethasone-stimulated, 18 h; series mostly up to 58.5 µM
Description: U.S. Tox21 Program National Center for Advancing Translational Sciences [NCATS] NIH Chemical Genomics Center [NCGC] U.S. Environmental Protection Agency [EPA] National Institutes of Environmental Health Sciences [NIEHS] National Toxicology Program [NTP] U.S. Food and Drug Administration [FDA] Tox21 Assay Overview: The Glucocorticoid receptor (GR) is one of the members of the nuclear receptor family of ligand-dependent transcription factors. GR plays a critical role in carbohydrate, protein and lipid metabolisms and programmed cell death. CellSensor GR-bla HeLa cell line (Invitrogen) contains a beta-lactamase reporter gene under the control of the glucocorticoid response element stably integrated into HeLa cells, a cervical cancer cell line that expresses glucocorticoid receptor. The activation of the reporter gene under culture conditions can be detected by fluorescence intensity. This cell line has been used to screen the Tox21 10K compound library and to identify the compounds that inhibit the GR signaling.
Tox21 Assay Protocol Summary: The GR-bla HeLa cells were dispensed at 1500 cells/5 ul/well in 1536-well black wall/clear bottom plates using a Multidrop Combi (ThermoFisher Scientific, Waltham, MA) dispenser. After the assay plates were incubated at a 37 C/5% CO2 incubator for 4 hours, 23 nL of compounds dissolved in DMSO, positive controls or DMSO only was transferred to the assay plate by a pintool station (Kalypsys, San Diego, CA), followed by addition of 1 uL of dexamethasone (5 nM, final concentration in the well). The plates were incubated at 37 C for 18 hours. After 1 uL of LiveBLAzerTM B/G FRET substrate was added using a Flying Reagent Dispenser (Aurora Discovery, San Diego, CA), the plates were incubated at room temperature for 2 hours, and fluorescence intensity was measured by an Envision plate reader (PerkinElmer, Shelton, CT).
Potency is the fitted concentration of half-maximal effect.

Chain of Glucocorticoid receptor (Homo sapiens) (P04150 whole entry, looked up): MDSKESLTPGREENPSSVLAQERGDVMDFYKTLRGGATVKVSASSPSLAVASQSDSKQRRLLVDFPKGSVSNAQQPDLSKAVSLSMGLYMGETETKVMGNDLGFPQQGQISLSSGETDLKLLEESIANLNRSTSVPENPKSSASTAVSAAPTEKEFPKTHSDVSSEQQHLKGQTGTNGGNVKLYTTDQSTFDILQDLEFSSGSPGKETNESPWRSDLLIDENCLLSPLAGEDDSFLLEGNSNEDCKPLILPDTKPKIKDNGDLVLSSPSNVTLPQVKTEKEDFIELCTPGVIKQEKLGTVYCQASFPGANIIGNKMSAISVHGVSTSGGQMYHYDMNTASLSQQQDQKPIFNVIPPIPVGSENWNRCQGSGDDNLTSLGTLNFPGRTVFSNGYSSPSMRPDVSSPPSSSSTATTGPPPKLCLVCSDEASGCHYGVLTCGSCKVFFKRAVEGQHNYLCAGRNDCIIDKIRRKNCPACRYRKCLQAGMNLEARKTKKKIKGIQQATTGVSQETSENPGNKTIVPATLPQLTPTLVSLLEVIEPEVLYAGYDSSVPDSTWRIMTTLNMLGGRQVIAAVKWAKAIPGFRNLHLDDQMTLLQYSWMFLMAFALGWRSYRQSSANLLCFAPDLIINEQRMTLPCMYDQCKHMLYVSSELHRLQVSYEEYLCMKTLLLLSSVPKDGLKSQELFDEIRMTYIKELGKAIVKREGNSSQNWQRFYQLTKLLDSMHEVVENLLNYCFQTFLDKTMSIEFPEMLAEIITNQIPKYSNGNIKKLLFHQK

| Compound | Potency |
| --- | --- |
| COc1cc(CNC(=O)CCCC/C=C/C(C)C)ccc1O | inactive |
| CCCC1CCOC(C)S1 (stereo not given) | inactive |
| O=C(O)CNc1ccccc1 | inactive |
| O=C(O)c1cccc(C(=O)O)c1C(=O)O | inactive |
| CC(C)(C)N | inactive |
| N#C[C@@H]1CC(F)(F)CN1C(=O)CNC1CC2CCC(C1)N2c1ncccn1 (stereo not given in full) | inactive |
| C[C@H](CN1CCCC1)C(=O)c1ccc(C(F)(F)F)cc1 | inactive |
| C/C(=C(\CCO)SS/C(CCO)=C(\C)N(C=O)Cc1cnc(C)nc1N)N(C=O)Cc1cnc(C)nc1N | inactive |
| CC(C)(C)c1ccc(CCC=O)cc1 | inactive |
| Cc1cc(C)n(CO)n1 | inactive |
| OCCc1ccncc1 | inactive |
| O=C1CCCN1CCO | inactive |
| CC(C)(O)C(=O)O | inactive |
| CCCCCCCCNC | inactive |
| CCOC(C)OCC | inactive |
| Cc1cccc(C)c1NC(=O)CN1CCCC1 | inactive |
| CC(=O)Nc1cccc(N)c1 | inactive |
| COc1ccc(CN(CCN(C)C)c2ncccn2)cc1 | inactive |
| O=C(OCCCCCOC(=O)c1ccccc1)c1ccccc1 | inactive |
| O=C(O)c1ccccc1[N+](=O)[O-] | inactive |

| Compound | Potency |
| --- | --- |
| CC(=O)S[C@H](C(=O)N[C@H]1Cc2ccccc2[C@H]2CCC[C@@H](C(=O)O)N2C1=O)C(C)C | inactive |
| CCCCCC1CCC(=O)O1 (stereo not given) | inactive |
| COC(=O)c1cc(Cl)ccc1[N+](=O)[O-] | inactive |
| CCCCOc1ccc(N)cc1 | inactive |
| CCCCCCCCCCCC(=O)OCC | inactive |
| COC(=O)C(C)(C)C | inactive |
| C=C[Si]1(C)O[Si](C)(C=C)O[Si](C)(C=C)O[Si](C)(C=C)O1 (stereo not given) | inactive |
| CC(C)(C(=O)O)c1ccc(C(O)CCCN2CCC(C(O)(c3ccccc3)c3ccccc3)CC2)cc1 (stereo not given) | inactive |
| CS(C)=O | inactive |
| Cc1cc(SC2=C(O)C[C@@](CCc3ccc(N)cc3)(C(C)C)OC2=O)c(C(C)(C)C)cc1CO | 54.9 µM (active) |
| NC(=O)c1ccccc1 | inactive |
| CC(C(=O)O)c1ccc2c(c1)Cc1cccnc1O2 (stereo not given) | inactive |
| COC(=O)Cc1cccc2ccccc12 | inactive |
| CC(C)CCCCCCCOC(=O)c1ccc(C(=O)OCCCCCCCC(C)C)c(C(=O)OCCCCCCCC(C)C)c1 | inactive |
| O=Cc1ccc([N+](=O)[O-])cc1 | inactive |
| C=CC(=O)NC(C)(C)C | inactive |
| [O-][n+]1ccc(Cl)cc1 | inactive |
| O=c1[nH]nc(-c2ccc([N+](=O)[O-])o2)o1 | inactive |
| CC(C(=O)O)c1ccc(/C=C2\CCCCC2=O)cc1 (stereo not given) | inactive |
| CC(C)CCCCCOC(=O)CS | inactive |
